A selection: hits, their analogues and other compounds. The true share with any hit is near 1.3%.
NCOA2 inhibitor: inhibits human steroid receptor coactivator 2; 0.17% of 370,000 active; Q15596; HEK293 GAL4-SRC2 luciferase reporter, luminescence; inhibition, % at 9 µM; AID 651957;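 active = inhibition above the mean inhibition of all tested compounds plus 3 SD, set per campaign, cut at about 52% in these data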;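 also: 0% = DMSO treated cells and 100% = cells given Gossypol at 36 µM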
Gli-Sufu block: antagonists of Gli-Sufu signaling; inhibition, % at 5 µM; 0.74% of 340,000 active; Sufu-KO-LIGHT fibroblasts, Gli luciferase reporter luminescence; AID 588413;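 active = inhibition above about 55%, limit read from the data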;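 also: 0% = DMSO-treated cells and 100% = wells with medium but no cells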
SRC3 inh: inhibits human SRC3 coactivator | inhibition, % at 3.6 µM | 0.17% of 360,000 active | Q9Y6Q9 | HEK293 GAL4-SRC3 luciferase reporter, luminescence;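 active = inhibition above a per-campaign cutoff, the mean of all compounds plus 3 SD, cut at about 60% in these data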;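 also: 0% = DMSO-treated cells and 100% = gossypol-treated cells at 36 µM; higher means less SRC3-driven luciferase light from the GAL4 reporter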
NCOA1 inh: human NCOA1 inhibition; 0.12% of 360,000 active; inhibition, % at 3.6 µM; AID 588354; Q15788; HEK293 GAL4-SRC1 luciferase reporter, luminescence;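 active = inhibition above the campaign mean plus 3 SD, with each screening campaign given its own cutoff, cut at about 60% in these data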;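 also: 0% = DMSO treated cells and 100% = gossypol at 36 µM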
COUP-TFII inh: blocks human COUP-TFII nuclear receptor; P24468; 0.7% of 370,000 active; inhibition, % at 8.6 µM; HEK293T NGFI-A luciferase reporter, luminescence;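 active = inhibition above a per-plate cutoff, mean inhibition of test wells between control levels plus 3 SD, cut at about 38% in these data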;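 also: cells cotransfected with COUP-TFII expression vector driving the NGFI-A reporter; 0% = median of COUP-TF2 test wells and 100% = reporter-only cells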
Target sequence (P24468 whole entry, looked up): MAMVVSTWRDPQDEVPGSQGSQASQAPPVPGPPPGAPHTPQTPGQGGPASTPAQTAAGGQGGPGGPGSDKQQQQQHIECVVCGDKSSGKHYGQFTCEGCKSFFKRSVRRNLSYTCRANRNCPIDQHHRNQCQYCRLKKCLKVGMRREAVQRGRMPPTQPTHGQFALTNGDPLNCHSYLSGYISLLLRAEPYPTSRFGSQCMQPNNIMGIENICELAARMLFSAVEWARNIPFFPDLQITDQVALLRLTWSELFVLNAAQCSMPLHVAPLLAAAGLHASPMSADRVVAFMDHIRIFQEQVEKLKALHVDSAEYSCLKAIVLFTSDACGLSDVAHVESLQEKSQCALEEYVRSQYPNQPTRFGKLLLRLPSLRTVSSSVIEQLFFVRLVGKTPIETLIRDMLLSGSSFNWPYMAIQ
NR5A2 inv ag: NR5A2 inverse agonism in reporter assay. O00482. HEK293T StAR-luciferase reporter, LRH-1 transfected, 24 h. inhibition, % at 3.6 µM. 0.13% of 360,000 active;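 active = inhibition above the mean inhibition of all tested compounds plus 3 SD, cut at about 73% in these data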;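 also: 0% = DMSO wells and 100% = reporter-only cells lacking LRH-1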
Gli-Sufu confirm: Gli-SUFU antagonism confirmation, single concentration; shares compounds with Gli-Sufu block; Sufu-KO-LIGHT cells, Gli luciferase reporter, luminescence; inhibition, % at 5 µM; 40% of 2,500 active; AID 602428;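 active = mean inhibition at 5 µM reaching about 45%, limit read from the data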;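 also: plate controls were DMSO-treated cells for no effect and wells lacking cells for full effect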
SufuKO cytotox: counter-screen for Gli-SUFU antagonists: cytotoxicity; Sufu-KO-LIGHT cells cytotoxicity, ATP luminescence; 32% of 2,500 active; cytotoxicity, % at 5 µM; shares compounds with Gli-Sufu block;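 active = mean cytotoxicity at 5 µM above about 25%, limit read from the data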;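 also: cells exposed to compound overnight for roughly 16 to 18 hours; plate controls were DMSO wells with cells for no effect and medium without cells for full effect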
Wnt3a counter: Wnt3a reporter inhibition counter-screen. Wnt-LIGHT cells, Wnt3a-driven luciferase reporter, luminescence. inhibition, % at 6.25 µM. shares compounds with Gli-Sufu block. 20% of 2,500 active;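 active = mean inhibition above about 25%, limit read from the data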
* hit, by the source's call; . = no result shown.

SMILES	NCOA2 inhibitor	Gli-Sufu block	SRC3 inh	NCOA1 inh	COUP-TFII inh	NR5A2 inv ag	Gli-Sufu confirm	SufuKO cytotox	Wnt3a counter
CC1CN(C(=O)CCc2cc(C(C)(C)C)c(O)c(C(C)(C)C)c2)CC(C)O1 (centres undefined)	-18.7	66.1*	-11.2	-0.5	3.3	21.5	86.3*	30.7*	28.6*
O=S(=O)(c1cc(F)ccc1F)N1CCN(c2ccccn2)CC1	8.7	5.6	3.3	-1.7	8.9	-5.9	.	.	.
O=C(Cc1ncc(C(F)(F)F)cc1Cl)NCCc1ccccn1	-3.6	55.1*	-3.1	-8.7	12.5	-8.0	22.4	12.4	1.4
CCCNC(=O)c1ccc(N2CCC3(CC2)CC(c2ccccc2)=NO3)c(NC(=O)c2cccc(C)c2)c1	-3.1	52.1	-4.9	-6.4	9.5	1.3	25.2	14.6	-108.2
COc1ccc(NC(=O)CSc2nc(C)cc(=O)[nH]2)cc1OC	-2.2	.	.	.	6.7	.	.	.	.
Cc1[nH]c2ccccc2c1CC(=O)Nc1ccc(Nc2cccnc2)c(-c2ccc(Cl)c(Cl)c2)c1	12.7	.	.	.	-18.9	.	.	.	.
CC(C)c1ccc(Nc2nc(CC(=O)O)cs2)cc1	-68.7	-94.6	-83.2	-97.1	-60.6	-150.7	.	.	.
Cc1ccc(C(=O)NC(=S)/C=C2\N(C)c3ccccc3C2(C)C)cc1	31.1	77.4*	14.4	7.7	6.9	16.0	26.8	11.9	-9.9
COC(=O)C1=C(C)N(Cc2ccc(C(F)(F)F)cc2)C(=NCc2ccccc2)NC1c1cccc(Cl)c1 (centres undefined)	-1.3	.	.	.	-7.9	.	.	.	.
O=C(NC1CCCc2c1cnn2-c1ccccc1F)c1ccccn1 (centres undefined)	10.6	20.9	-47.1	21.2	-51.0	-34.2	.	.	.
Cc1ccc(NC(=O)c2cc3ccccc3oc2=O)cc1S(=O)(=O)N(C)C	.	78.5*	85.1*	85.4*	.	75.3*	89.1*	16.5	101.4*
Cc1ccc(-c2csc(NC(=O)c3c(C)noc3C)n2)s1	.	54.8	-23.9	-25.8	.	-9.9	63.7*	34.2*	-13.6
O=C(OC12CCCN(C1)/C(=C/c1cccnc1)C2)c1ccco1 (centres undefined)	24.3	.	.	.	-7.6	.	.	.	.
O=C(N[C@H]1C/C=C\C[C@@H](CC(=O)N(CCO)Cc2ccccc2)C(=O)N[C@H](Cc2c[nH]c3ccccc23)COC1=O)OCC1c2ccccc2-c2ccccc21	-5.8	52.6	7.7	-6.5	0.8	4.5	52.0*	7.0	-46.3
CC(=O)N1CCN(C(=O)c2cc3ccccc3o2)CC1	15.3	-20.5	-37.2	-0.3	4.4	-0.2	.	.	.
COc1cc(OC)cc(C(=O)OCC(=O)c2ccc(S(=O)(=O)N3CCCCC3)cc2)c1	-25.9	95.8*	0.5	-5.7	-0.4	-12.5	12.5	12.0	-20.0
CCCCCOc1ccc(/C=N/NC(=O)CSc2nnc(-c3ccc(OC)cc3)n2-c2ccc(C)cc2)cc1	9.0	.	.	.	-1.1	.	.	.	.
CCOC(=O)C1=C(C)NC(C)=C(C(=O)OCC)C1c1ccc(C)o1	13.7	58.7*	10.4	10.2	-12.6	-1.2	17.3	27.0*	1.4
COc1cc(OC)cc(-c2csc(N3CCC(C(N)=O)CC3)n2)c1	.	.	.	.	1.7	.	.	.	.
Cc1ccsc1/C=N/n1c(-c2ccncc2)n[nH]c1=S	1.2	56.1*	11.4	7.3	2.2	7.2	10.4	7.2	1.4
Cc1ccc(CNc2nc(C)cs2)cc1	-28.3	73.1*	-98.5	-75.1	-41.4	-112.5	-59.5	20.7	-59.1
CC(=O)O[C@H]1[C@H](OC(C)=O)C[C@]2(OC(C)=O)C[C@H]1OC2=O	.	.	.	.	3.4	.	.	.	.
O=C(C1CC1)N1CCC(C(O)(c2ccccc2)c2ccccc2)CC1	-25.0	19.4	13.5	-4.6	-3.5	14.1	.	.	.
CC[C@]1(c2ccc(C)cc2)C(=O)N(C(=O)OC(C)C)N1C(=O)OC(C)C	18.9	.	.	.	17.4	.	.	.	.
NC(=O)CC(NC(=O)c1ccc(Br)cc1)c1ccc(N2CCN(c3ccccc3)CC2)c([N+](=O)[O-])c1 (centres undefined)	-7.6	10.4	-9.7	9.3	5.1	17.1	.	.	.
SMILES	NCOA2 inhibitor	Gli-Sufu block	SRC3 inh	NCOA1 inh	COUP-TFII inh	NR5A2 inv ag	Gli-Sufu confirm	SufuKO cytotox	Wnt3a counter
CC(C)c1ccc(/C=C/C(=O)Nc2ccc(CN3CCOCC3)cc2)cc1	7.6	7.9	16.3	5.1	13.7	-1.5	.	.	.
CSc1ccc(S(=O)(=O)N2CCC(C(=O)Nc3cccnc3)CC2)cc1	11.2	75.8*	13.0	14.1	11.8	20.4	16.2	11.4	7.5
CC1CCCN(c2cccc3c2S(=O)(=O)N(Cc2cccc(F)c2)[C@@H](C)[C@H](c2ccccc2)O3)C1 (some centres undefined)	-9.2	.	.	.	9.6	.	.	.	.
COc1ccc(NC(=O)C2Cc3c(-c4cccc(C(N)=O)c4)ccnc3O2)cc1OC (centres undefined)	-6.7	.	0.7	18.3	20.4	16.5	.	.	.
CCOc1ccc(-c2cc(CCCC(=O)NCCc3ccc(OC)c(OC)c3OC)no2)cc1	41.5	14.4	2.0	1.9	12.6	-5.8	.	.	.
c1ccc2c(-c3[nH]ncc3CNCCCn3ncc4ccccc43)cccc2c1	0.7	58.5*	21.4	8.8	19.9	-4.0	23.0	8.5	-9.9
COc1ccc(C(=O)NCc2nnc(SCC(=O)Nc3cc(OC)ccc3OC)o2)cc1	-12.5	52.1	11.5	1.2	2.6	-20.5	13.7	1.9	6.2
CCC(C)CCN1C(N(C)C)=NC[C@@H]1CC(C)C (some centres undefined)	-17.6	70.7*	9.7	-3.4	1.9	15.1	55.9*	15.6	18.0
NC(=O)CC(NC(=O)c1ccc(Br)cc1)c1ccc(N2CCCCCCC2)c([N+](=O)[O-])c1 (centres undefined)	32.7	59.6*	28.4	-6.2	8.3	36.9	35.6	17.4	-108.3
CN1/C(=C\C(=O)COC(=O)c2ccc(O)c(O)c2)C(C)(C)c2ccccc21	28.5	64.9*	.	.	16.0	.	64.3*	25.6*	75.4*
CCCCNS(=O)(=O)c1ccc(S(=O)(=O)NCc2ccncc2)cc1	27.1	56.8*	34.3	-25.5	32.7	25.7	59.4*	36.8*	23.5
CCc1ccc2c(CN3CCN(S(=O)(=O)c4ccccc4F)CC3)cc(=O)oc2c1	-15.3	56.1*	-7.9	-5.1	18.6	-3.3	14.4	-0.4	-14.6
O=[N+]([O-])c1ccc(N2CCN(Cc3ccccc3)CC2)s1	-6.3	52.2	-23.3	-68.7	8.2	7.4	24.1	5.8	-8.5
CN1CCN(c2ccc(NC(=O)COc3ccccc3[N+](=O)[O-])cc2)CC1	-8.8	12.4	-8.0	-0.1	2.0	4.8	.	.	.
CCCCOCCCNC(=O)C[C@H]1C[C@@]2(C(=O)OC)C(=C[C@H](COCc3ccccc3)O[C@@H]2C)N(Cc2ccc(Cl)cc2Cl)C1=O	4.3	.	.	.	20.0	.	.	.	.
